According to PubChem BioAssay (NCATS):
Values joined by “and” are separate entries in the source; they are usually repeats but may differ in a detail not shown here. Equal values may be shown once. Records with an inconclusive call do not appear. Active and inactive are the calls of the source. Unless noted, the call rests on the fitted dose curve; in most records, active means well fitted curve in the direction sought with a large enough effect; inconclusive means small, poorly fitted or top-dose-only effect, or another doubt; inactive means no such curve, though single readings can be large; an effect the other way counts as inactive or inconclusive.

Tests used:
[1] = biological target: Calcium and integrin-binding protein 1 (Homo sapiens) (UniProt Q99828); assay: Primary qHTS for Identification of Calcium Integrin Binding Protein 1 (CIB1) Competitor (AID 1508620); settings: CIB1-GST / FITC-alphaIIb peptide fluorescence polarization; series mostly up to 114 µM;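 further: GST tagged CIB1 binding a fluorescein labelled alphaIIb integrin peptide tracer; top concentration of the series differs between compounds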
Sequence of Calcium and integrin-binding protein 1 (Homo sapiens) (Q99828 whole entry, looked up): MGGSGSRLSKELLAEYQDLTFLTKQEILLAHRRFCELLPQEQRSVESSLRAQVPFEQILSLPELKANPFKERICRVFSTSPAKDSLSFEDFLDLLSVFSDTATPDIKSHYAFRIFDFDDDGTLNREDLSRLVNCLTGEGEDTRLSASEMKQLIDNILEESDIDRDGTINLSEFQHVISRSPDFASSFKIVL
In short: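 Fluorescence polarization competition: GST-tagged CIB1 (1 uM final) preincubated with compound 15 min at room temperature, then FITC-labelled alphaIIb peptide (100 nM final) added. After 15 min at room temperature, polarization read at Ex 480/Em 540.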

[2] = biological target: Cytochrome P450 2D6 (Homo sapiens) (UniProt P10635); assay: Cytochrome P450 family 2 subfamily D member 6 (CYP2D6) small molecule antagonists: luciferase biochemical (cell-free) qHTS assay (AID 1645840; active means well fitted curve in the direction sought with a large enough effect in the repeat runs; an effect the other way counts as inactive or inconclusive; further: nearly all actives have a fitted effect of over 55% in size; further: potency means the concentration at half of the fitted maximal effect); settings: P450-Glo CYP2D6 enzyme, luciferin luminescence, 1 h; series mostly up to 57.4 µM
Sequence of Cytochrome P450 2D6 (Homo sapiens) (P10635 whole entry, looked up): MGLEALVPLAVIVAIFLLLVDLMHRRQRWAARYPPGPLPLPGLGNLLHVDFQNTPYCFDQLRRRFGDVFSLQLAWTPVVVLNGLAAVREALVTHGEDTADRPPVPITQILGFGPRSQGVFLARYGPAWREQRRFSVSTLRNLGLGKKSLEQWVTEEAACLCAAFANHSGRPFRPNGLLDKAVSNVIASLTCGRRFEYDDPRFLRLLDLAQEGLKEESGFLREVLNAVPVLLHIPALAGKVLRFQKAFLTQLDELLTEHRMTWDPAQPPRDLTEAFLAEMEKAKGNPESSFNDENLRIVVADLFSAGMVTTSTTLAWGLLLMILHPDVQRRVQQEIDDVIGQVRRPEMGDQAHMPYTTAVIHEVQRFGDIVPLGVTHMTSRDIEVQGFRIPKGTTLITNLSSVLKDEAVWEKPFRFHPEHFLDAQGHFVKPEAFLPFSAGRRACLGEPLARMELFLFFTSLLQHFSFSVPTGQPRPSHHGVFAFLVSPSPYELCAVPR
In short: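 P450-Glo luminescent screen: recombinant CYP2D6 enzyme–proluciferin substrate mix preincubated with compound 10 min at room temperature, then NADPH regeneration added for 1 h at room temperature. Detection reagent added for 20 min; luciferin light read as relative luminescence units.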

[3] = biological target: Cytochrome P450 2C9 (Homo sapiens) (UniProt P11712); assay: Cytochrome P450 family 2 subfamily C member 9 (CYP2C9) small molecule antagonists: luciferase biochemical (cell-free) qHTS assay (AID 1645842; active means well fitted curve in the direction sought with a large enough effect in the repeat runs; an effect the other way counts as inactive or inconclusive; further: nearly all actives have a fitted effect of over 55% in size; further: potency means the concentration at half of the fitted maximal effect); settings: P450-Glo CYP2C9 enzyme assay, luciferin luminescence; series mostly up to 57.4 µM
Sequence of Cytochrome P450 2C9 (Homo sapiens) (P11712 whole entry, looked up): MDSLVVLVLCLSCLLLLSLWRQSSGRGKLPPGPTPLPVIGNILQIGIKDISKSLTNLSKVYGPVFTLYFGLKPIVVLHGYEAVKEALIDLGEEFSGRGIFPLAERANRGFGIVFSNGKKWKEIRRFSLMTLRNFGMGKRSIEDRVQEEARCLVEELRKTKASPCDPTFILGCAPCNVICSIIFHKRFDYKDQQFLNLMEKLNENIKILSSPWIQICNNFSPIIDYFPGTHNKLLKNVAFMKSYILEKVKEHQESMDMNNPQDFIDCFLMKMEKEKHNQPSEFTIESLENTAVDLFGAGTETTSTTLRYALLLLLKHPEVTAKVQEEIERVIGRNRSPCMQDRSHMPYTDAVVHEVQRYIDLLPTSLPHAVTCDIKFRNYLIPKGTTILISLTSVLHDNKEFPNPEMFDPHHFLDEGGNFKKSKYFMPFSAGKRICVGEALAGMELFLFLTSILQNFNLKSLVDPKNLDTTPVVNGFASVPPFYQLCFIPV
In short: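 Luminescence, after 20 min with luciferin detection reagent, reflected CYP2C9 turnover during a 1 h NADPH-driven reaction at 37C. Enzyme-substrate mix contained 0.4% bovine serum albumin and was preincubated with compound 10 min at room temperature.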

[4] = Primary qHTS for inhibitors of nuclear receptor binding SET domain protein 2 (NSD2) in an isogenic RCH-ACV NSD2 p.E1099K mutant (9B) (AID 1645876); settings: RCH-ACV NSD2 E1099K (9B) viability, CellTiter-Glo, 72 h; series mostly up to 44.9 µM; further: nearly all actives have a fitted effect of over 70% in size; further: potency means the concentration at half of the fitted maximal effect
[5] = Primary qHTS for inhibitors of nuclear receptor binding SET domain protein 2 (NSD2) in an RCH-ACV wild type WT cells (2C) (AID 1645877); settings: RCH-ACV (leukaemia line) NSD2 WT (2C) viability, CellTiter-Glo, 72 h; series mostly up to 44.9 µM; further: nearly all actives have a fitted effect of over 70% in size; further: potency means the concentration at half of the fitted maximal effect

Structure (SMILES) | Potency [1] | Potency [2] | Potency [3] | Potency [4] | Potency [5]
Cc1cc2sc(NC(=O)Cc3ccccc3)nc2cc1Cl | inactive | inactive | inactive | inactive | inactive
Cc1cc(C)cc(-c2cnc3cc(Cl)c(-c4cccc(O)c4)cc3c2OCCCN)c1 | inactive | 7.56 µM (active) | 1.2 µM (active) | – | 16.3 µM (active)
Cc1c(C(=O)NCc2cccnc2)nn(-c2ccc(Cl)cc2Cl)c1-c1ccc(Cl)cc1 | inactive | 0.213 µM (active) | 5.35 µM (active) | – | 20.5 µM (active)
CC(C)S(=O)(=O)NC[C@H](C)c1ccc(-c2ccc(CCNS(C)(=O)=O)cc2)cc1 | inactive | inactive | – | 6.49 µM (active) | –
Clc1ccc(Nc2nc3ccccc3c3nc(C4CCCCC4)[nH]c23)cc1Cl | inactive | inactive | 6.01 µM (active) | 16.3 µM (active) | 16.3 µM (active)
CC(F)(F)CN1CCOc2c(nn(-c3ccccc3Cl)c2-c2ccc(Cl)cc2)C1=O | inactive | 13.5 µM (active) | 13.5 µM (active) | – | 18.3 µM (active)
CC[C@@H](Nc1c(Nc2cccc(C(=O)N(C)C)c2O)c(=O)c1=O)c1cc(C(C)C)co1 | inactive | 16.9 µM (active) | 5.35 µM (active) | – | 16.3 µM (active)
C=CC(=O)Nc1cccc(Nc2nc(Nc3ccc(NC4CN(CCF)C4)cc3OC)ncc2C(F)(F)F)c1 | inactive | 13.5 µM (active) | 0.268 µM (active) | 4.59 µM (active) and 5.9 µM (active) | 4.09 µM (active) and 6.61 µM (active)
CCN1C(C)(C)CC(Oc2ccc(C(=O)Nc3ccc(NC(=O)Nc4cc(C(C)(C)C)on4)cc3)nc2)CC1(C)C | inactive | 19 µM (active) | inactive | 4.11 µM (active) | 6.51 µM (active)
COc1ccc(CNc2nc(N(CCO)CCO)nc3c2ncn3C(C)C)cc1 | inactive | inactive | 3.79 µM (active) | 7.42 µM (active) | 5.25 µM (active)
O=C(NCC1(c2nc(-c3ccccc3)cs2)CCOCC1)c1cccc(-c2noc(C(F)(F)F)n2)c1 | inactive | inactive | 3.01 µM (active) | – | 25.8 µM (active)
Cc1cccc(CC(=O)N2CCc3c2ccc(-c2cn(C)c4ncnc(N)c24)c3F)n1 | inactive | inactive | 10.7 µM (active) | – | 16.4 µM (active)
CNc1cccc(CCOc2ccc3c(c2)CN(CC(F)(F)F)C(=O)[C@H](CC(=O)O)C3)n1 | inactive | inactive | inactive | inactive | inactive
CCn1c(=O)c(-c2ccc(-c3cncs3)cc2Cl)cc2cnc(Nc3ccc(N4CCN(C)CC4)cc3)nc21 | inactive | inactive | 6.01 µM (active) | 2.31 µM (active) | 2.59 µM (active)
CN(C)Cc1ccc(-c2cnn3c(-c4cccc(NC(=O)c5cccc(C(F)(F)F)c5)c4)ccnc23)cc1 | inactive | 13.5 µM (active) | 7.56 µM (active) | 3.65 µM (active) | 4.09 µM (active)
Cc1cc(C)nc(SCC(=O)Nc2ncc(Cc3cccc4ccccc34)s2)n1 | inactive | inactive | 10.7 µM (active) | – | inactive
COc1ccc(Oc2c(Cl)cnn(-c3cc(C)cc(C)c3)c2=O)cc1 | inactive | inactive | 12 µM (active) | 11.5 µM (active) | 4.09 µM (active)
COc1cc(Br)c(S(=O)(=O)Nc2ccc(Cl)c(O[C@@H]3CCN(C)C3)c2)cc1OC | inactive | 15.1 µM (active) | 10.7 µM (active) | 12.9 µM (active) | 11.5 µM (active)
N#Cc1ccc2ncnc(NCCc3ccccc3)c2c1 | inactive | 15.1 µM (active) | 26.8 µM (active) | 6.49 µM (active) | 4.09 µM (active)
Cc1cc(CS(=O)(=O)c2ccccc2)cc(OCc2ccc(CN3CCCC3CO)cc2)c1 (stereo not given) | inactive | 0.952 µM (active) | – | 14.5 µM (active) | –
OC(c1ccc(-c2ccc(CN3CCN(Cc4ccncc4)CC3)cc2)c(F)c1)(C(F)(F)F)C(F)(F)F | inactive | 3.38 µM (active) | – | inactive | –
C=CC(=O)N1CCN(C(=O)CNc2cc(-c3ccccc3Cl)c(Cl)cc2OC)CC1 | inactive | 12 µM (active) | 3.01 µM (active) | – | 16.3 µM (active)
CCCNCCc1ccc(NS(=O)(=O)c2ccc(OC(F)(F)F)cc2)cc1 | inactive | 1.34 µM (active) | 8.49 µM (active) | – | 14.5 µM (active)
Cc1cc(C)c(-n2cc(C)c3c(Cl)nc(C)nc32)c(C)c1 | inactive | inactive | 10.7 µM (active) | – | inactive
C=CC(=O)Nc1cc(-n2c(=O)ccc3cnc4ccc(-c5ccc(NS(C)(=O)=O)cc5)cc4c32)ccc1C | inactive | inactive | 1.51 µM (active) | 3.26 µM (active) | 3.66 µM (active)
CCCc1cc(C)[nH]c(=O)c1CNC(=O)c1cc(-c2ccnc(N3CCN(C)CC3)c2)cc2c1cnn2C(C)C | inactive | 23.9 µM (active) | 13.5 µM (active) | 12.9 µM (active) and 16.6 µM (active) | 9.16 µM (active) and 16.6 µM (active)

Structure (SMILES) | Potency [1] | Potency [2] | Potency [3] | Potency [4] | Potency [5]
CC(C)OC(=O)N1CCC(Oc2ncnc3c2cnn3-c2ccc(S(C)(=O)=O)cc2F)CC1 | inactive | inactive | 3.79 µM (active) | inactive | inactive
O=C(NCCN1CCOCC1)c1cc2c(Oc3ccc(NC(=O)C4(C(=O)Nc5ccc(F)cc5)CC4)cc3)ccnc2[nH]1 | inactive | 19 µM (active) | 12 µM (active) | 23 µM (active) | 12.9 µM (active)
Cc1[nH]c(/C=C2\C(=O)Nc3ccc(F)cc32)c(C)c1C(=O)NCCN1CCCC1 | inactive | inactive | inactive | 16.3 µM (active) and 7.23 µM (active) | 11.5 µM (active) and 7.23 µM (active)
CN(C)C(=O)NC1(c2ccccc2)CCN(CCC[C@]2(c3ccc(Cl)c(Cl)c3)CCCN(C(=O)c3ccccc3)C2)CC1 | inactive | 3.38 µM (active) | 21.3 µM (active) | 3.25 µM (active) | 2.9 µM (active)
CC(C)NCCCn1c(Sc2cc3c(cc2I)OCO3)nc2c(N)ncnc21 | inactive | 0.536 µM (active) | – | 0.365 µM (active) | 0.325 µM (active)
CC(NC(=O)Cc1cc(F)cc(F)c1)C(=O)NC1C(=O)N(C)c2ccccc2-c2ccccc21 (stereo not given) | inactive | inactive | – | 2.58 µM (active) | 3.25 µM (active)
CCC(C)CNCC(=O)N1CCc2sccc2C1COc1cccc(C)c1 (stereo not given) | inactive | 0.0952 µM (active) | – | 16.3 µM (active) | 20.5 µM (active)
CN1CCN(S(=O)(=O)c2ccc(-c3cnc(N)c(C(=O)Nc4cccnc4)n3)cc2)CC1 | inactive | inactive | – | 0.317 µM (active) | 0.317 µM (active)
O=c1ccc2ccc(OCCCCN3CCN(c4cccc5sccc45)CC3)cc2[nH]1 | inactive | 1.34 µM (active) | – | 14.5 µM (active) | 16.3 µM (active)
CC(=O)NC[C@H]1CN(c2ccc(N3CCSCC3)c(F)c2)C(=O)O1 | inactive | inactive | – | inactive | inactive
O=C(Nc1cc(C(F)(F)F)cc(C(F)(F)F)c1)c1cnc(Cl)nc1C(F)(F)F | inactive | 19 µM (active) | – | 25.8 µM (active) | –
CCC[C@H](N[C@H]1CCc2cc(F)cc(F)c2C1)C(=O)Nc1cn(C(C)(C)CNCC(C)(C)C)cn1 | inactive | inactive | – | 16.3 µM (active) and 13.2 µM (active) | 13.2 µM (active)
C#CCNCc1cc2cc(OCc3ccccc3)ccc2[nH]1 | inactive | 23.9 µM (active) | – | inactive | inactive
O=C(NCC1CCN(Cc2cccc(Cl)c2)CC1)[C@@H]1CCCN(c2ncnc3c2nc2n3CCCC2)C1 | inactive | 15.1 µM (active) | – | inactive | inactive
Cc1nc(-c2cn3c(n2)-c2ccc(-c4cnn(C(C)(C)C(N)=O)c4)cc2OCC3)n(C(C)C)n1 | inactive | inactive | – | 7.3 nM (active) and 18.6 nM (active) | 5.8 nM (active) and 33.2 nM (active)
CCn1c2ccccc2c2cc(Nc3ccnc(NCCCN4CCOCC4)n3)ccc21 | inactive | inactive | – | 2.9 µM (active) | 8.17 µM (active)
COc1ccccc1S(=O)(=O)Nc1ccc2c(c1)CN(C)C(=O)N2 | inactive | inactive | – | 1.83 µM (active) | 1.63 µM (active)
Cc1ccc(N2CCN(CCC3NC(=O)c4ccccc43)CC2)cc1C (stereo not given) | inactive | inactive | – | inactive | inactive
Cc1cccc(C#Cc2cc(F)cc(C#N)c2)n1 | inactive | inactive | – | inactive | –
CN(C)C(=O)COC(=O)c1cc(-c2ccc(C3CCNCC3)cc2)c2ccc(-c3ccc(C(F)(F)F)cc3)cc2c1 | inactive | 10.7 µM (active) | – | 4.59 µM (active) | 4.59 µM (active)
CC1=C(c2ccc(NC(=O)c3c(F)cccc3F)cc2)CN(c2nccs2)CC1 | inactive | inactive | – | inactive | –
CCC(CC)Nc1nc(C)c(-c2ccc(OC(F)(F)F)cc2OC)nc1OC | inactive | inactive | – | inactive | inactive
c1cc(NC2CCNCC2)nc(-c2cnc3ccccn23)c1 | inactive | 15.1 µM (active) | – | 1.15 µM (active) | 1.45 µM (active)
O=C(Nc1cccnn1)N1CCN(c2nccc(-c3ccc(F)c(F)c3)n2)CC1 | inactive | inactive | – | inactive | inactive
N#Cc1ccc(O[C@@H]2c3ccccc3C[C@H]2N2CCC[C@@H](N)C2)c(Cl)c1 | inactive | 0.169 µM (active) | – | 20.5 µM (active) | 18.3 µM (active)
